Source: PubChem BioAssay
Results filed as inconclusive are left out. The source made the active and inactive calls.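 How the source made its calls, unless noted: active means RAM network inhibition above 8.4% in each of two replicates, 3 SD over the compound average; inconclusive means above 8.4% inhibition in only one replicate; inactive means 8.4% inhibition or less in each replicate.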

Tests used:
[1] = Her2 expression decrease, cell viability multiplex – SKBR3 breast tumor cells, AlphaScreen, ATP viability, primary screen (AID 461;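 active means Her2 level under about 52% in both replicate screens, with viability over 70% of control, limit read from the data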;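 on Her2 level: lower value means less Her2 protein in the cells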;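 on viability: percent of carrier control wells set as 100% viability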); settings: SKBR3 Her2 protein level, 18-24 h, measured here: SKBR3 viability, ATP luminescence, at 10 µM
[2] = target: Receptor tyrosine-protein kinase erbB-2 (Homo sapiens) (UniProt P04626); experiment: as above; settings: 18-24 h, at 10 µM, stronger effect = lower value
[3] = reduced viability of SK-BR-3 breast cancer cells – cell-based, 24 h, human, pilot screen (AID 572;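 active means viability at or below 10% of carrier control in both of two separate runs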;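 further: compound exposure lasted between 18 and 24 h rather than exactly 24 h; 100% = carrier-treated control wells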); settings: SK-BR-3 viability, CellTiter-Glo luminescence, at 10 µM, stronger effect = lower value
[4] = HUVEC growth inhibition – cell-based, human, primary screen (AID 575;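 active means viability at or below 30% in both replicate assays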;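 further: 100% = median of untreated cell wells with 0.1% DMSO on each plate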); settings: HUVEC proliferation, CellTiter-Glo luminescence, 72 h; at 10 µM; stronger effect = lower value
[5] = H69AR cell proliferation blockers – human, duplicate replicates, primary screen (AID 580;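 active means viability at or under a set limit in both replicates, limit being median viability minus 3 SD, cut at about 48% in these data, passing the limit was not always enough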;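 further: 100% = mean luminescence of untreated wells and 0% = no signal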); settings: H69AR lung tumor cells viability, ATP luminescence, 72 h; at 10 µM; stronger effect = lower value
[6] = MRP1 drug-resistance reversers in H69AR cells – cell-based, doxorubicin co-treatment, pilot screen (AID 601;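 active means viability loss from added drug above about 55%, and viability with drug at most 40%, in both replicates, limit read from the data, passing the limit was not always enough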); settings: CellTiter-Glo, 72 h, at 10 µM; for differential viability (reversal): stronger effect = higher value
[7] = yeast transport mutant growth inhibition pilot in 384-well plates, post-Golgi transport modulator project (AID 636; in the data active means inhibition above about 31%); settings: absorbance 615 nm, about 18 h, stronger effect = higher value
[8] = growth suppression of yeast trafficking mutant, preliminary HTS, modulators of trafficking downstream of Golgi apparatus project, 1536-format plate, OD 615 nm (AID 637; in the data active means inhibition above about 30%); settings: yeast transport mutant growth, absorbance 615 nm, 18 h; stronger effect = higher value
[9] = S. cerevisiae growth inhibition in permissive medium (OD615), pilot counter-assay for S. cerevisiae lifespan shortening project, permissive growth control (AID 705;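 active means growth inhibition above 25% in both replicates, a cutoff set 3 SD above the mean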); settings: OD615, 24 h, at 10 µM, stronger effect = higher value
[10] = S. cerevisiae growth inhibition in restrictive medium, OD615, pilot screen, restrictive growth control, yeast lifespan reduction project (AID 706;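 active means growth inhibition above a set limit, 3 SD over mean compound inhibition, in both replicates, cut at about 43% in these data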;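 further: modified DeaD lifespan yeast strain shifted to restrictive glucose medium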); settings: OD615, 48 h, at 10 µM, stronger effect = higher value
[11] = doxorubicin toxicity protection in MRP-1 cells – H69AR cells, CellTiter-Glo, duplicate, MRP-1 activator project, pilot screen (AID 807;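 active means viability increase at or above a cutoff of the median across tested compounds plus 3 SD, cut at about 8.5% in these data, passing the limit was not always enough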;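 further: compound pretreatment 18-22 h then 72 h combined with doxorubicin; 0% = doxorubicin alone and 100% = vehicle without doxorubicin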); settings: H69AR viability with doxorubicin, CellTiter-Glo luminescence; at 10 µM; stronger effect = higher value
[12] = viability of HCT116 without oncogenic beta-catenin – human colon tumor cells, pilot screen (AID 823;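 active means cell viability at or below a set limit in both duplicate runs, the limit being the all-compound median minus 4 SD, cut at about 23% in these data, passing the limit was not always enough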;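 further: 0% = wells killed by 20 µM Hyamine and 100% = untreated DMSO cell wells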); settings: HCT116 beta-catenin knockout viability, CellTiter-Glo, 60 h; at 10 µM; stronger effect = lower value
[13] = viability of PTEN-null HCT116 cells – cell-based, HCT116 clonal line, CellTiter-Glo, pilot screen (AID 824;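 active means viability at or below 27.92% in each of two runs, the all-compound median minus 4 SD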;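 further: 0% = 20 µM Hyamine control and 100% = vehicle cell control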); settings: HCT116 PTEN-deleted viability, 60 h, at 10 µM, stronger effect = lower value
[14] = RAM pathway blockade in budding yeast – dse1pr::URA3 reporter, 5-FOA selection, pilot screen (AID 869;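 active means inhibition over a set limit, the all-compound mean plus 3 SD, in both replicate runs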;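 further: 0% = DMSO wells with no growth and 100% = 10 µM 1-NA-PP1 with full growth; RAM network block rescues cells from 5-FOA so hits raise OD615 growth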); settings: S. cerevisiae dse1pr::URA3 5-FOA growth, OD615, 2 d; at 10 µM; stronger effect = higher value; strain carries analog-sensitive mutant Cbk1 kinase
[15] = RAM signaling pathway blockade in yeast – S. cerevisiae, Pdr1DBD-CYC8 efflux-inhibited sensitized strain, primary screen (AID 1298);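 further: 0% = DMSO untreated cells without growth and 100% = 10 µM 1-NA-PP1 full growth; higher means more yeast growth rescued from 5-FOA killing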; settings: S. cerevisiae cbk1-as DSE1-URA3 strain, 5-FOA growth OD615, 2 d; at 50 µM; stronger effect = higher value
[16] = H69AR cells + 2 uM doxorubicin, measured here: viability with 2 uM doxorubicin, stronger effect = lower value
[17] = H69AR cells, compound alone cytotoxicity

Chain of Receptor tyrosine-protein kinase erbB-2 (Homo sapiens) (P04626 whole entry, looked up): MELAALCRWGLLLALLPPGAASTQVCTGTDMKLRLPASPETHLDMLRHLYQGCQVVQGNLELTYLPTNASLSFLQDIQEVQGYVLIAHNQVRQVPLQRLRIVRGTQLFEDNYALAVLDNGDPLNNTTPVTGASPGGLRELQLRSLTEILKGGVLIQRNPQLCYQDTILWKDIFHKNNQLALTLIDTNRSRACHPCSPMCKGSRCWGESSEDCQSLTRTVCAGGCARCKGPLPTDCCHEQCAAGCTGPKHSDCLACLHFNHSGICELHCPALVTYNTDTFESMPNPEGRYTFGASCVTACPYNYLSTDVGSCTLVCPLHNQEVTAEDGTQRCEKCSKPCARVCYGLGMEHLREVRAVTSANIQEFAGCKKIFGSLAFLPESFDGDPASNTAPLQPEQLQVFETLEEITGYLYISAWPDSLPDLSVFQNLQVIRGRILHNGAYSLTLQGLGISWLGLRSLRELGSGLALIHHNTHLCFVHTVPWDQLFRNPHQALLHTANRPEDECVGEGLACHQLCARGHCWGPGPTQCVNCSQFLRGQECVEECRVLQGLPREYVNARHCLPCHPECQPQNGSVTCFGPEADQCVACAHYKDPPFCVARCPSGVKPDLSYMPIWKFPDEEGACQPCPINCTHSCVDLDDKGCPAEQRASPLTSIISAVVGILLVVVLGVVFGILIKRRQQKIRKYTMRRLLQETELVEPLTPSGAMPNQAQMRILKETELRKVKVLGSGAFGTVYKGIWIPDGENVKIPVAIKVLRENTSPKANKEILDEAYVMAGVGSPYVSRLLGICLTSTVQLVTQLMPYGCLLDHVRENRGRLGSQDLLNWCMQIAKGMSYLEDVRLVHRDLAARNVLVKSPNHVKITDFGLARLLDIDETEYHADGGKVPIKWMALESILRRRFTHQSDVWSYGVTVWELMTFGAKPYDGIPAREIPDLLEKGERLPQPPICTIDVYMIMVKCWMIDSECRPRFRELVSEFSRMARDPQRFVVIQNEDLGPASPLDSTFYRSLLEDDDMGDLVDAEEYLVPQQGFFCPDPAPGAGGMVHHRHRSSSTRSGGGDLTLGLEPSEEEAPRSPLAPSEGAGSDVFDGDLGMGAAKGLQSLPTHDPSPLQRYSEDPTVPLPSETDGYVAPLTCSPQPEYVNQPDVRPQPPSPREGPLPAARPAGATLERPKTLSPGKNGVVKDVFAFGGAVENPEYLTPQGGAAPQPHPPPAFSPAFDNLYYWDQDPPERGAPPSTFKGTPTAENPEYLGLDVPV

CC1CCCCN1CCNC(=O)c1ccc2c(=O)n(CCc3ccccc3)c(=O)[nH]c2c1 (stereo not given)
80.8%: viability [6, 16]
inactive: Her2 level [2] 72.5% | viability [3] 91% | viability [4] 53.6% | viability [5] 93.5% | differential viability (reversal) ([6]; H69AR cells + 2 uM doxorubicin) 12.7% | inhibition [7] -5% | inhibition [8] 1.17% | growth inhibition [9] -23.3% | growth inhibition [10] -18.5% | viability increase [11] -4.81% | viability [12] 76.9% | viability [13] 73.4% | inhibition [14] 1.27% | RAM network inhibition [15] 8.68%
93.5%: viability [6, 17]
91%: viability [1]

CCOC(=O)N1CCC(N2C(=O)c3ccccc3C2Nc2ccccc2C)CC1 (stereo not given)
79.8%: viability [6, 17]
47.8%: viability [6, 16]
inactive: Her2 level [2] 96.5% | viability [3] 95.5% | viability [4] 84% | viability [5] 79.8% | differential viability (reversal) ([6]; H69AR cells + 2 uM doxorubicin) 32% | inhibition [7] -5.2% | inhibition [8] -8.5% | growth inhibition [9] -16.1% | growth inhibition [10] -23.2% | viability increase [11] -4.35% | viability [12] 88.2% | viability [13] 82.5% | inhibition [14] 2.58% | RAM network inhibition [15] 7.43%
95.5%: viability [1]

CSc1cccc(NS(=O)(=O)c2ccccc2)c1
78.5%: viability [1]
87.7%: viability [6, 16]
inactive: Her2 level [2] 88% | viability [3] 78.5% | viability [4] 107% | viability [5] 88.7% | differential viability (reversal) ([6]; H69AR cells + 2 uM doxorubicin) 1.02% | inhibition [7] -0.9% | inhibition [8] -5.33% | growth inhibition [9] -0.535% | growth inhibition [10] 3.39% | viability increase [11] 0.44% | viability [12] 92.1% | viability [13] 95% | inhibition [14] 0.96% | RAM network inhibition [15] 0.21%
88.7%: viability [6, 17]

Cc1ccc(C2CC(c3ccc(C)cc3)n3nc(N)nc3N2)cc1 (stereo not given)
inactive: Her2 level [2] 109% | viability [3] 95% | viability [4] 102% | viability [5] 88.5% | differential viability (reversal) ([6]; H69AR cells + 2 uM doxorubicin) -8.68% | inhibition [7] -1.79% | inhibition [8] -1% | growth inhibition [9] 1.83% | growth inhibition [10] 12.3% | viability increase [11] -0.92% | viability [12] 96.7% | viability [13] 93.1% | inhibition [14] 1.34% | RAM network inhibition [15] 1.75%
88.5%: viability [6, 17]
95%: viability [1]
97.1%: viability [6, 16]

Cc1cc(C)nc(/N=C2\NC(=O)CC(C(=O)O)N2c2ccc(Cl)cc2)n1 (stereo not given)
inactive: Her2 level [2] 100% | viability [3] 106% | viability [4] 88.7% | viability [5] 96% | differential viability (reversal) ([6]; H69AR cells + 2 uM doxorubicin) 3.08% | inhibition [7] -6.53% | inhibition [8] 5.17% | growth inhibition [9] 0.655% | growth inhibition [10] 5.68% | viability increase [11] 1.08% | viability [12] 99.5% | viability [13] 102% | inhibition [14] 1.93% | RAM network inhibition [15] 3.63%
96%: viability [6, 17]
106%: viability [1]
92.9%: viability [6, 16]

CCN(C(=O)c1cc(Cl)ccc1OC)c1ccccc1
inactive: Her2 level [2] 110% | viability [3] 91.5% | viability [4] 95.6% | viability [5] 103% | differential viability (reversal) ([6]; H69AR cells + 2 uM doxorubicin) 2.06% | inhibition [7] 1.04% | inhibition [8] -10.3% | growth inhibition [9] -16.1% | growth inhibition [10] -19.6% | viability increase [11] -2.05% | viability [12] 89.5% | viability [13] 90% | inhibition [14] 2.85% | RAM network inhibition [15] 3.26%
103%: viability [6, 17]
101%: viability [6, 16]
91.5%: viability [1]

COC(=O)Cn1c(=O)c2c(nc3n2CC(C)CN3c2ccc(C)c(C)c2)n(C)c1=O (stereo not given)
90.5%: viability [1]
85.5%: viability [6, 17]
69.7%: viability [6, 16]
inactive: Her2 level [2] 89% | viability [3] 90.5% | viability [4] 93.2% | viability [5] 85.5% | differential viability (reversal) ([6]; H69AR cells + 2 uM doxorubicin) 15.8% | inhibition [7] -9.47% | inhibition [8] -3.5% | growth inhibition [9] -5.87% | growth inhibition [10] 0.135% | viability increase [11] -0.75% | viability [12] 97.9% | viability [13] 91.1% | inhibition [14] 1.25% | RAM network inhibition [15] 4.14%

CCOC(=O)Cn1ncc(-c2ccccc2)c1N
93%: viability [6, 17]
inactive: Her2 level [2] 72% | viability [3] 101% | viability [4] 102% | viability [5] 93% | differential viability (reversal) ([6]; H69AR cells + 2 uM doxorubicin) 7.02% | inhibition [7] -7.95% | inhibition [8] -1.43% | growth inhibition [9] 2.3% | growth inhibition [10] -2.13% | viability increase [11] 0.83% | viability [12] 100% | viability [13] 94.5% | inhibition [14] 1.83% | RAM network inhibition [15] 2.21%
86%: viability [6, 16]
101%: viability [1]

CCOC(=O)C1CCCN(C(=O)c2cn(C)c(=O)c3cc(OC)c(OC)cc23)C1 (stereo not given)
inactive: Her2 level [2] 99.5% | viability [3] 96.5% | viability [4] 94.2% | viability [5] 91% | differential viability (reversal) ([6]; H69AR cells + 2 uM doxorubicin) -9.49% | inhibition [7] -3.38% | inhibition [8] 4.43% | growth inhibition [9] -11.5% | growth inhibition [10] -4.87% | viability increase [11] -3.62% | viability [12] 97% | viability [13] 90.7% | inhibition [14] 1.17% | RAM network inhibition [15] 1.13%
91%: viability [6, 17]
101%: viability [6, 16]
96.5%: viability [1]

COc1ccc(-n2c(Cc3cccn3C)nnc2SCC(N)=O)cc1
97.5%: viability [6, 17]
94.5%: viability [1]
94.8%: viability [6, 16]
inactive: Her2 level [2] 95% | viability [3] 94.5% | viability [4] 112% | viability [5] 97.5% | differential viability (reversal) ([6]; H69AR cells + 2 uM doxorubicin) 2.7% | inhibition [7] 0.64% | inhibition [8] -3.5% | growth inhibition [9] 8.68% | growth inhibition [10] 5.57% | viability increase [11] -2.07% | viability [12] 97.6% | viability [13] 94.4% | inhibition [14] 1.42% | RAM network inhibition [15] 0.63%
